# Results from the supplement of paper PMC6522484.
# ± gives the standard deviation of the averaged measurements.
# Legend:
# DLD1 [1] = assay: cell viability (CellTiter-Glo) relative to plate median (fraction of plate median); higher = more viable cells; details: 5 µM; treatment time 24 h; reporter: 7TFP
# Summary of the method: (§1)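 Stable lentiviral TCF/Wnt firefly luciferase reporters (7TFP or TCF4/Wnt) were present in the colorectal cancer cell lines used. These cells received library compounds at a final 5 µM for 24 h, and parallel plates were read for firefly luciferase or CellTiterGlo luminescence. Each well was normalised to the plate median, and the value reported is the mean of two independent replicates.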
# HCT116 [2] = assay: as above; details: 5 µM; treatment time 24 h; reporter: TCF4/Wnt
# Summary of the method: as §1
# SW480 [3] = assay: as above; details: 5 µM; treatment time 24 h; reporter: 7TFP
# Summary of the method: as §1
# DLD1 [4] = assay: TCF/Wnt firefly luciferase reporter signal relative to plate median (fraction of plate median); higher = higher Wnt reporter signal; details: 5 µM; treatment time 24 h; reporter: 7TFP
# Summary of the method: as §1
# SW480 [5] = assay: as above; details: 5 µM; treatment time 24 h; reporter: 7TFP
# Summary of the method: as §1
# DLD1 [6] = assay: TCF/Wnt firefly luciferase reporter signal relative to plate median (fraction of plate median); higher = higher Wnt reporter signal; details: 10 µM, treatment time 24 h
# Summary of the method: (§2)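 Each value averages two independent replicates in which the well signal was normalised to the plate median (webcellHTS2, additive, without log transformation). The signal was firefly luciferase or CellTiterGlo luminescence, read on parallel plates with a Tecan F500. The cells were colorectal cancer lines with stable lentiviral TCF/Wnt firefly luciferase reporters in 384-well plates, dosed 24 h after seeding with kinase inhibitor library compounds at a final 10 µM for 24 h.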
# HCT116 [7] = assay: as above; details: 10 µM; treatment time 24 h; reporter: TCF4/Wnt
# Summary of the method: as §2
# SW480 [8] = assay: as above; details: 10 µM; treatment time 24 h; reporter: 7TFP
# Summary of the method: as §2
Structure (SMILES),cell viability (DLD1 [1]),cell viability (HCT116 [2]),cell viability (SW480 [3]),TCF/Wnt firefly luciferase reporter signal (DLD1 [4]),TCF/Wnt firefly luciferase reporter signal (SW480 [5]),TCF/Wnt firefly luciferase reporter signal (DLD1 [6]; reporter: 7TFP),TCF/Wnt firefly luciferase reporter signal (DLD1 [6]; reporter: TCF4/Wnt),TCF/Wnt firefly luciferase reporter signal (HCT116 [7]),TCF/Wnt firefly luciferase reporter signal (SW480 [8])
COc1ccc(-c2oc3c(CC=C(C)C)c(O[C@@H]4O[C@H](CO)[C@@H](O)[C@H](O)[C@H]4O)cc(O)c3c(=O)c2O[C@@H]2O[C@@H](C)[C@H](O)[C@@H](O)[C@H]2O)cc1,1.03 ± 0.014,1.1 ± 0.085,0.957 ± 0.048,0.977 ± 0.1,0.974 ± 0.03,–,–,–,–
CC(=O)O[C@@H]1CC2C(C)(C)[C@H](O)CC[C@]2(C)C2CC[C@@]3(C)[C@H](c4ccoc4)OC(=O)C4OC43[C@@]21C (stereo partly drawn) [alpha-DIHYDROGEDUNOL],1.03 ± 0.028,1.01 ± 0.032,1.03,1.02 ± 0.18,0.954 ± 0.025,–,–,–,–
CC(=O)N[C@@H](CC(=O)N[C@@H](CCC(=O)O)C(=O)O)C(=O)O,1.01 ± 0.014,1.055 ± 0.0071,0.925 ± 0.011,0.958 ± 0.088,0.988 ± 0.032,–,–,–,–
COc1ccc2cc3[n+](cc2c1OC)CCc1cc2c(cc1-3)OCO2,1.04 ± 0.021,0.984 ± 0.011,1.02 ± 0.091,1.1 ± 0.085,0.954 ± 0.053,–,–,–,–
COC(=O)[C@@]1(C)CCC[C@]2(C)c3ccc(O)c(C(C)C)c3CCC12 (stereo partly drawn),1.03 ± 0.028,0.982 ± 0.096,1.03 ± 0.028,0.892 ± 0.046,0.88 ± 0.049,–,–,–,–
CC(=O)CC(=O)CCC(=O)O,1.02 ± 0.11,0.996 ± 0.12,0.935 ± 0.033,0.844 ± 0.13,0.939 ± 0.02,–,–,–,–
C[C@]12CCC(=O)C=C1C=C[C@@H]1[C@@H]2CC[C@@]2(C)[C@H]1CC[C@@]21CCC(=O)O1,0.884 ± 0.075,0.899 ± 0.049,0.969 ± 0.044,1.1 ± 0.071,1.025 ± 0.0071,–,–,–,–
CN(C)c1ccc2nc3ccc(=[N+](C)C)cc-3sc2c1,1 ± 0.052,0.878 ± 0.021,1.16 ± 0.071,1.06 ± 0.078,1.11 ± 0.021,–,–,–,–
CC(=O)O[C@@H]1CC2C(C)(C)C(=O)CC[C@]2(C)C2CC[C@]3(C)C(=CC(=O)O[C@H]3c3ccoc3)[C@@]21C (stereo partly drawn),1.05 ± 0.12,1.06 ± 0.17,1.07 ± 0.092,1.06 ± 0.11,0.949 ± 0.087,–,–,–,–
COc1ccc(-c2coc3cc(O)ccc3c2=O)c(OC)c1,0.989 ± 0.016,1.01 ± 0.067,1.04 ± 0.05,1.035 ± 0.0071,1.01 ± 0.064,–,–,–,–
CCN1CCN(C(=O)N[C@@H](C(=O)N[C@@H]2C(=O)N3C(C(=O)O)=C(CSc4nnnn4C)CS[C@H]23)c2ccc(O)cc2)C(=O)C1=O,0.973 ± 0.053,1.06 ± 0.035,0.951 ± 0.023,0.886 ± 0.042,1.01 ± 0.098,–,–,–,–
CC(=O)OC1CC[C@@]2(C)C(CC[C@H]3[C@@H]4CC=C(C(C)=O)[C@@]4(C)C(=O)C[C@@H]32)C1 (stereo partly drawn),1 ± 0.012,1.05 ± 0.081,1.04 ± 0.072,1.08 ± 0.014,1.06 ± 0.05,–,–,–,–
CC(C)(Oc1ccc(CCNC(=O)c2ccc(Cl)cc2)cc1)C(=O)O,1.05 ± 0.014,1.06 ± 0.064,1 ± 0.069,0.919 ± 0.016,0.986 ± 0.02,–,–,–,–
CC(NCCc1ccc(O)cc1)C(O)c1ccc(O)cc1 (stereo not drawn),0.914 ± 0.1,0.929 ± 0.1,0.933 ± 0.056,0.981 ± 0.07,0.913 ± 0.027,–,–,–,–
CC(=O)NCC(=O)c1c[nH]c2ccccc12 [N-Acetyl-beta-oxotryptamin],1.02 ± 0.048,0.983 ± 0.095,0.982 ± 0.013,1.11 ± 0.085,0.932 ± 0.052,–,–,–,–
Cc1noc(NS(=O)(=O)c2ccc(N)cc2)c1C,0.904 ± 0.0057,1.04 ± 0.13,0.915 ± 0.044,1.02 ± 0.076,0.984 ± 0.079,–,–,–,–
Cc1ccccc1-n1c(Cn2nc(-c3cccc(O)c3)c3c(N)ncnc32)nc2cccc(C)c2c1=O,–,–,–,–,–,1.07 ± 0.042,0.89 ± 0.021,0.841 ± 0.44,1.07 ± 0.12
C=C[C@H]1CN2CC[C@H]1C[C@@H]2[C@@H](O)c1ccnc2ccc(OC)cc12,0.963 ± 0.052,0.966 ± 0.042,0.977 ± 0.047,1.21 ± 0.14,0.933 ± 0.021,–,–,–,–
CC(C)C[C@@H]1NC(=O)[C@H](CCCN)NC(=O)[C@H](C(C)C)NC(=O)[C@H](Cc2ccc(O)cc2)N[C@@H](CCC(=O)O)C(=O)N[C@@H](CC(N)=O)C(=O)[C@@H](Cc2ccccc2)NC(=O)[C@H](Cc2ccccc2)NC(=O)[C@@H]2CCCN2C(=O)[C@@H](Cc2ccccc2)NC1=O,0.894 ± 0.091,0.71 ± 0.072,0.486 ± 0.082,0.685 ± 0.041,0.469 ± 0.1,–,–,–,–
C=C1CCC(C2CC(=O)OC2=O)C(=O)CCC2C1CC2(C)C (stereo not drawn),1.01 ± 0.049,1.04 ± 0.09,0.958 ± 0.0085,1.01 ± 0.19,0.901 ± 0.018,–,–,–,–
CC(C)CC(NC(=O)OCC1c2ccccc2-c2ccccc21)C(=O)O (stereo in doubt),1.06 ± 0.057,0.996 ± 0.035,1.01 ± 0.021,0.979 ± 0.027,1.02 ± 0.029,–,–,–,–
COc1ccc(-c2coc3c(O)c(OC)ccc3c2=O)cc1,0.969 ± 0.073,0.984 ± 0.08,0.99 ± 0.014,1 ± 0.12,1.01 ± 0.095,–,–,–,–
COc1cc(C)c(C(=O)O)c(O)c1,1.05 ± 0.014,1.11 ± 0.14,1 ± 0.037,0.924 ± 0.0085,0.986 ± 0.02,–,–,–,–
Cc1cc2c(s1)Nc1ccccc1N=C2N1CCN(C)CC1,0.979 ± 0.0057,1.14 ± 0.12,1.03 ± 0.063,1.05 ± 0.071,–,–,–,–,–
CC(=O)Oc1c(-c2ccccc2)oc2c(CC=C(C)C)c3c(c(OC(C)=O)c2c1=O)C=CC(C)(C)O3,1.05 ± 0.057,1.11 ± 0.11,1.02 ± 0.028,0.855 ± 0.044,0.972 ± 0.036,–,–,–,–
O=CNc1ccccc1C(=O)O [N-Formylanthranilic acid],0.936 ± 0.018,1.02 ± 0.021,0.92 ± 0.088,0.954 ± 0.12,0.689 ± 0.13,–,–,–,–
COc1ccc([C@H]2COc3c(ccc(O)c3OC)C2)c(OC)c1O,1.01 ± 0.038,0.95 ± 0.052,1.03 ± 0.014,0.987 ± 0.13,0.878 ± 0.069,–,–,–,–
O=c1cccc2ccc(O)c(O)c2c1O,0.975 ± 0.012,0.994 ± 0.11,0.966 ± 0.033,0.994 ± 0.079,1.06 ± 0.042,–,–,–,–
"C/C=C/C=C/[C@@H]1O[C@](O)([C@H](CC)C(=O)NC/C=C/C=C(\C)[C@@H](OC)[C@@H](C)[C@@H]2O[C@H](/C=C/C=C/C=C(\C)C(=O)c3c(O)ccn(C)c3=O)[C@H](O)[C@@H]2O)C[C@H](O)C1(C)C (single isomer, unassigned; isomere) [Heneicomycin (Isomere)]",0.948 ± 0.037,1.04 ± 0.14,1.035 ± 0.0071,1.05 ± 0.064,1.03 ± 0.021,–,–,–,–
